Compound activity (PubChem BioAssay)
In the library only some 27% were active in any assay of this set; here they are far more common.
CYP2C9 inhib = inhibitors of human CYP2C9 | P11712 | CYP2C9 Supersomes, luciferin-H conversion, luminescence | inhibition, % at 5 µM | 96,000 tested, 20% active | AID 777;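 active = blocking of liver enzyme CYP2C9 beyond about 50% at 5 µM, limit read from the data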
sEH inhibitor = blocks human soluble epoxide hydrolase activity; recombinant human sEH enzymatic activity assay; inhibition, % at 2 µM; 91,000 tested, 0.34% active; in the data active = inhibition above about 80%
Target sequence (P34913 whole entry, looked up): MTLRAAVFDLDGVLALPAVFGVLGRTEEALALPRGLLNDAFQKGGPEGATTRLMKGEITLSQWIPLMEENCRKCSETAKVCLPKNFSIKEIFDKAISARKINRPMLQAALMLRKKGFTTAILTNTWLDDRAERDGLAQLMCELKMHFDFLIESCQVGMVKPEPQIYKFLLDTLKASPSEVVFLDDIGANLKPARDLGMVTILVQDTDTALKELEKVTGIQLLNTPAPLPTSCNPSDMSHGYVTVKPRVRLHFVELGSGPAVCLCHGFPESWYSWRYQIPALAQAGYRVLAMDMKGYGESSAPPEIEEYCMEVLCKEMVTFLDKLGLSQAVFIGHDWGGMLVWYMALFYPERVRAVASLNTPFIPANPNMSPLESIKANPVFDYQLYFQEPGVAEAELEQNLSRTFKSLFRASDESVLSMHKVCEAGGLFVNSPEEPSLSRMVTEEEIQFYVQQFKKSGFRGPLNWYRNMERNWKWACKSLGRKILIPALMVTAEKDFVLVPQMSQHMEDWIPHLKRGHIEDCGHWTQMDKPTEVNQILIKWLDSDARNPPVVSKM
CYP2C9 activ = increases human cytochrome P450 2C9 activity; 96,000 tested, 1.4% active; activation factor at 5 µM; recombinant CYP2C9, luciferin-H conversion, luminescence; active compounds read high; factor 1 = untreated enzyme, 0 = blocked; AID 1024;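 active = activation factor of 2 or more for CYP2C9 at a 5 µM dose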;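 also: 0 = sulfaphenazole-blocked wells and 1 = vehicle-only wells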
CYP2C19 inh = human CYP2C19 inhibition; P33261; inhibition, % at 5 µM; 96,000 tested, 21% active; CYP2C19 Supersomes, luciferin-H EGE luminescence, 30 min;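 active = CYP2C19 inhibition above a set limit at 5 µM in the primary screen, cut at about 50% in these data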;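 also: plate controls were negative control wells for no effect and 2.5 mM tranylcypromine positive control for full effect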
sEH act = soluble epoxide hydrolase (human) activation | P34913 | purified human sEH enzymatic activity, activator screen | activation, % at 2 µM | 91,000 tested, 0.04% active | AID 717; in the data active = activation above about 37%
CYP2C19 act = activators of human cytochrome P450 2C19; P33261; recombinant CYP2C19, luciferin-H EGE luminescence; active compounds read high; 0 = fully inhibited enzyme, 1 = untreated enzyme; activation factor at 5 µM; 96,000 tested, under 10 active; AID 1025;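 active = activation factor of at least 2 at 5 µM in the primary screen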;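 also: 0 = wells with 2.5 mM tranylcypromine and 1 = vehicle-only wells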
The depositor's hits bear a star; · = not tested or not shown.

SMILES	CYP2C9 inhib	sEH inhibitor	CYP2C9 activ	CYP2C19 inh	sEH act	CYP2C19 act
Cc1ccc(CCNC(=O)CN2C(=O)COc3ccccc32)cc1	59*	·	0.4	89*	·	0.1
O=c1c2cnn(-c3ccccc3)c2ncn1/N=C/c1ccncc1	·	-7	·	·	5	·
COc1ccc(CNC(=O)C2CC(=O)N(c3ccc(OCC(=O)N4C(C)CCCC4C)cc3)C2)cc1 (stereo unspecified)	61*	36	0.4	31	-34	0.7
Nc1n[nH]c(-c2ccccc2)c1-c1ccccc1	10	·	0.9	16	·	0.8
Cc1ccc2nc(-c3ccc(SCC(=O)O)nc3)[nH]c2c1	19	10	0.8	13	-12	0.9
COc1ccccc1NC(=S)NCCc1ccccc1	5	-5	0.9	82*	4	0.2
Cc1ccc(NC(=O)NC2(C(=O)NCc3ccccc3)CCCCC2)cc1	34	·	0.7	39	·	0.6
O=C1OCCC1Sc1nc(-c2ccccc2)cs1 (stereo unspecified)	-109	4	2.1*	87*	0	0.1
O=C(CCC(=O)N1CCN(C2CCCCC2)CC1)Nc1nnc(C(F)(F)F)s1	38	-9	0.6	8	11	0.9
Cc1ccc(C(=O)/C=C/Nc2ccc([N+](=O)[O-])cc2Br)cc1	27	-8	0.7	20	6	0.8
O=C1/C(=C/c2cccnc2)Oc2cc(OS(=O)(=O)c3ccccc3)ccc21	56*	-1	0.4	35	2	0.7
CC(=O)c1cccc(NC(=S)NC(=O)C(C)C)c1	52*	-4	0.5	40	2	0.6
Cc1cc2n(n1)C(c1ccccc1)Nc1ccccc1-2 (stereo unspecified)	24	-8	0.8	39	7	0.6
C(=N\n1cnnc1)/c1ccc(OC2CSC2)cc1	85*	·	0.1	93*	·	0.1
CN=C(Nc1ccc2c(c1)OCO2)SC1CC(=O)N(c2ccccc2)C1=O (stereo unspecified)	·	-4	·	·	7	·
CCCNC(=O)N1CCN(c2ncccn2)CC1	·	-3	·	·	1	·
CCn1c(CNc2ccccc2Cl)nnc1SCC(=O)OC1CCCCC1	45	-9	0.6	70*	10	0.3
O=C(O)CSc1nc2ccccc2o1	-20	-8	1.2	-25	6	1.3
O=C1CC(C(=O)N2CCOCC2)C2(CCCCC2)O1 (stereo unspecified)	-24	-16	1.2	26	14	0.7
COc1ccc(N2C(=O)CCC(C(=O)N3CCCCCC3)C2c2ccc(OC)c(OC)c2)cc1 (stereo unspecified)	-6	14	1.1	-6	-14	1.1
Cc1nonc1NC(=O)OC1CCCCC1	3	3	1	17	-5	0.8
COC(=O)c1ccccc1NC(=O)CN1CCOCC1	7	1	0.9	14	1	0.9
Cc1nc2scc(-c3ccc(Cl)cc3)c2c(=O)o1	22	-4	0.8	5	5	0.9
O=C(NCc1ccc(C(F)(F)F)cc1)C1CC(c2c(Cl)cccc2Cl)=NO1 (stereo unspecified)	26	18	0.7	64*	-17	0.4
COC(=O)c1ccc(C(=O)OC)c(NC(=O)CS(=O)(=O)Cc2ccccc2)c1	45	10	0.5	39	-7	0.6
SMILES	CYP2C9 inhib	sEH inhibitor	CYP2C9 activ	CYP2C19 inh	sEH act	CYP2C19 act
Cn1c(SCc2ccc(C#N)cc2Cl)nc2ccccc21	33	8	0.7	57*	-8	0.4
O=C1CCC/C1=c1\s/c(=C\c2cccnc2)c(=O)n1-c1ccccc1	12	·	0.9	28	·	0.7
COc1nc2c(C)cccc2cc1-c1noc(-c2ccco2)n1	15	-14	0.8	23	14	0.8
CCN(CC)S(=O)(=O)c1cccc(C(=O)NC2CCCCC2)c1	58*	77	0.4	38	-77	0.6
COCCCN1C(=O)C(=O)/C(=C(/O)c2ccc(OCC(C)C)cc2C)C1c1cccnc1 (stereo unspecified)	-3	-10	1	0	9	1
CCc1ccc(N(CC(=O)NC2CCCC2)S(=O)(=O)c2c(C)noc2C)cc1	64*	0	0.4	7	0	0.9
Cc1nccn1CC(O)COC1CCCCC1 (stereo unspecified)	-9	0	1.1	0	-2	1
O=C(Nc1nc2c(s1)C(=O)CCC2)c1ccccc1	53*	13	0.5	41	-13	0.6
COc1cc(C)c(CNc2cc(C)cc(C)c2)cc1C	7	-4	0.9	29	4	0.7
Cc1cc(C)c(C#N)c(SCC(=O)Nc2nnc(-c3ccccc3)s2)n1	18	11	0.8	10	-13	0.9
COc1ccc(NC(=O)COC(=O)[C@@H]2CCCN2C(=O)c2cccs2)c(OC)c1	56*	-10	0.4	42	13	0.6
COc1ccc(S(=O)(=O)N(C)CC(=O)NCCC2=CCCCC2)cc1	-136	·	2.4*	32	·	0.7
COc1ccc(/C=C2/C(=O)ON=C2c2ccccc2)cc1OC	-9	-2	1.1	-6	6	1.1
CCn1c(SCC(=O)NCc2ccccc2)nnc1-c1ccccc1O	52*	0	0.5	57*	4	0.4
COCCNC(=O)COC(=O)/C=C/c1c(C)nn(Cc2ccc(Cl)cc2Cl)c1Cl	56*	-3	0.4	26	5	0.7
CCOC(=O)c1cnc2ccc(Br)cc2c1NCCO	16	8	0.8	3	-6	1
N#Cc1nc(-c2cccs2)oc1NCc1ccc2c(c1)OCO2	94*	-5	0.1	54*	8	0.5
CCNC(=O)n1nccc1C(C)Oc1cccc(C(F)(F)F)c1 (stereo unspecified)	26	-4	0.7	56*	3	0.4
C(=N\n1cnnc1)/c1ccc(OCc2cccc3ccccc23)cc1	81*	-18	0.2	38	15	0.6
Cc1nc2nc(CSc3ccc(Cl)cc3)cc(=O)n2[nH]1	55*	6	0.4	-7	-6	1.1
COc1cc2c(cc1OC)CN(C(=O)Cc1ccc(OC)c(S(=O)(=O)N3CCOCC3)c1)CC2	6	1	0.9	-6	-2	1.1
O=C(C[n+]1ccc(C(=O)N/N=C/c2ccc(Br)cc2)cc1)c1ccccc1	34	36	0.7	74*	-36	0.3
CC(Sc1ccc2c(c1)OCCO2)C(=O)Nc1ncc(Cl)cc1Cl (stereo unspecified)	42	1	0.6	70*	1	0.3
COc1ccc(N2CC(C(=O)NC3CC(C)(C)NC(C)(C)C3)CC2=O)cc1 (stereo unspecified)	10	·	0.9	-11	·	1.1
O=C(CC(Nc1ccccc1)C(=O)O)c1ccccc1 (stereo unspecified)	8	·	0.9	7	·	0.9
O=C(O)c1ccccc1CSc1ncn[nH]1	-20	-9	1.2	-8	9	1.1
CCn1c(SCC(=O)NCCc2ccccc2)nnc1-c1cccs1	32	-14	0.7	32	14	0.7
O=C(c1sc2ccccc2c1Cl)N(Cc1cccs1)C1CCS(=O)(=O)C1 (stereo unspecified)	53*	1	0.5	45	-1	0.5
Cn1c(=O)oc2cc(S(=O)(=O)N3CCN(c4cccc(Cl)c4)CC3)ccc21	-3	·	1	13	·	0.9
